Drawing on the supplement of paper PMC6555819, this text covers PBM binding z-score for 40 sequences.

The assay has as its system VDR:RXRa (NR concentration 270 nM, RXRa partner concentration 90 nM). As to the kind of experiment: PBM binding z-score (relative to random genomic background probes); higher = stronger binding; sequences stand for … in GC…GCGATTGACAGCGTAGAATGAAGG
How it is done: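 Protein-binding microarray (Agilent 4x180K custom design, double-stranded 60-nt probes: 5' GC cap, 34-nt variable region, 24-nt constant primer region; full probe sequence given). Purified or IVT nuclear receptor:RXRα heterodimers (3:1 NR:RXRα, mostly 270:90 nM) or homodimers were incubated for 1 h in PBS with 2% milk and no ligand, then detected with Alexa488 antibodies. Fluorescence from o1-orientation probes (~5 replicates averaged) was converted to z-scores against 500 random hg19 background probes. Variable regions are seed direct-repeat (DR0–DR5) sites, all their single-nucleotide variants and half-site ablations.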
Sequence TCTTGTAGATCAACAGAGGTTAAGAAAGTGCGCT returned a PBM binding z-score of 2.03.

The sequence CCTAGTTGGTCACGAGGTCACACACCGGATATGA yielded a PBM binding z-score of 4.77.

Consider CCGATTGGGGCAGAAAGGTTACCATACCATCCGG, for which the PBM binding z-score was found to be 0.707.

The sequence TCTGGTAGATCAAAGGTTAAGAAAGCCGAAGCCT gave a PBM binding z-score of 1.48.

In the case of CCTAATGGGCCAAAAAGGTCATTGATGCCGATAA, the PBM binding z-score was 5.11.

Regarding TCTAGTTGGTCAAAGGTCATACACTCGAAATGCG, the PBM binding z-score came to 5.38.

Turning to CGAACAAGGTCAAGGACAGTGAATCTCCGCACGC, the PBM binding z-score is 4.11.

In turn, CGAACTAGGTTAGAACAGGACAGTGAAGGATGAT registered a PBM binding z-score of -0.215.

GGAACGAGGGCAAGTTGATCGCAGAGTTTGATGG gave a PBM binding z-score of 0.673.

As for GGAACGAGGGCAAGTTGTTAGCAGAGTTTGATGG, the PBM binding z-score turned out to be 0.88.

In turn, TGAATGAGGTTAAAGATCAGTGAACGTGGCGTCG yielded a PBM binding z-score of 1.62.

TCATTTAGGTAATACAGGTGAAAGTCGGCATCTA yielded a PBM binding z-score of 1.18.

TCATATAGGTAATACAGGTGAAAGCCGGCATCTA yielded a PBM binding z-score of 1.2.

GCTGACGGGTCAAAGGTTATAGCATGAATAGAAT had a PBM binding z-score of 5.27.

For the sequence CCTTACGAGTCACTGACAGGTTATAGCATTTGGA, the PBM binding z-score came to 1.06.

TCAGACAGGTGAAGGTAACTCATGTACGCAGTCG showed a PBM binding z-score of 0.532.

Sequence CGAACTAGGTCATTGACTGGACAGTGAATAGTAA returned a PBM binding z-score of 1.68.

CCTACTGGGCCGCGAAAGGTCATTGATTCAGTGA: the PBM binding z-score was 3.74.

CGTCAAAGTTCAAGGTAACGTTACAGAAAGCAGC: the PBM binding z-score turned out to be 3.97.

For TCATATAGGTATAGGTGAAAGTCGAACGATATGA, the PBM binding z-score is 0.632.

GCTCGGAGGACATGGTCAGAGCTTTGTCCGTAGA had a PBM binding z-score of -0.753.

For GATACAGCGTCAAGGCCAGAGTACGCGTATTGAT, the PBM binding z-score was -0.35.

TTACCGAGGTGAAGGTCGTTGATCCCTCTGTAGA displayed a PBM binding z-score of 1.5.

On to ACTAGCAAGCCAAGGGTCACTCAAGATTAGTCCG, for which the PBM binding z-score worked out at 2.68.

On to CCTAGCTGGCCAATCTGGGTCACTCAAGGCTTGA, for which the PBM binding z-score turned out to be 0.147.

In turn, CTCGAAAGTTCGTGCTCAGGTGAGTATACCAAAC came in with a PBM binding z-score of 1.71.

As to GATACAGGGTCAGCTAGAAGCCAGAGTATGGAAA, the PBM binding z-score worked out at 2.11.

CATACAGGGTCAGCTAGGCCACAGTAGGGACGGC registered a PBM binding z-score of 4.79.

On to CGAACGAGGCCATGAGTTGATAGCAAATGCCGAT, for which the PBM binding z-score came out at 0.155.

Consider ATCTCTAGGTAAGACTCAGTTCCGTGAAGAACGC, for which the PBM binding z-score worked out at 0.121.

Regarding TCGAATAGGTTAGTCGGGGCATTCAGCCAACATA, the PBM binding z-score amounted to 3.04.

In turn, TCTTGTAGATCAACAGGGGGTTAAGAAAGATCGA yielded a PBM binding z-score of 2.13.

For CTCTAAAGGTCGTGCTCAGGTGAGTATACCAAAC, the PBM binding z-score turned out to be 3.27.

Regarding ATCGAAAGGTCGGAGGTGAGTATACCCACCCGAA, the PBM binding z-score is 1.75.

On to CAAACTTGGTCAAGGTCAAAGTCGGTTTGTGCCA, for which the PBM binding z-score amounted to 4.47.

With TCGTATAGGTAAAAGGTGAAAGTCGGTGTGGTAA, the PBM binding z-score stood at 1.58.

In turn, TCTCGGAGGACATGAAGGTCAGAGCTTTCCAGAG had a PBM binding z-score of 1.77.

Sequence TGAATGAGGTTATAAGATCAGGTAACGTTGCAAA yielded a PBM binding z-score of 1.14.

Sequence CAATCTAGGTCACCGGAAGGTCAAAGTCCGCATG displayed a PBM binding z-score of 6.01.

ATCTCTAGGTAAAAGTTTAGTGAATCCCGAGGAT showed a PBM binding z-score of 0.124.
